# From PubChem BioAssay AID485297 (National Center for Advancing Translational Sciences (NCATS), 2010)
# Hit rate of the full screen: of about 320,000 compounds, about 9,100 (2.8%) were called active. About 3% were inconclusive and are not listed. The sample as a whole holds a higher share of actives than the screen did. A number with no mark means an inactive call. Calls come from the whole dose curve; as a rule, active = well fitted activation curve with a large enough effect; inconclusive = small, poorly fitted or top-dose-only effect; inactive = no such curve, though single readings can be large or run the other way.
# Assay: qHTS Assay for Rab9 Promoter Activators; note: nearly all actives have a fitted effect of over 60% in size; for activation, negative = inhibition: % of control where 0% means no effect
# Details: Huh7 Rab9 promoter-luciferase reporter, luminescence, 24 h; series mostly up to 9.22 µM; activation, negative = inhibition: at the top concentration
# Outline: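 Stable Rab9-luc Huh7, 1500 cells/well, 2 h settle; cmpd in DMSO, 24 h, 37 °C/5% CO2; luciferase reagent 10 min RT; luminescence.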
# Potency is the fitted concentration of half-maximal effect.
SMILES,"activation, negative = inhibition [%]",Potency
Cc1cc(NC(=O)CN2C(=O)NC(CCc3ccccc3)C2=O)no1 (stereo not given),-0.496,–
Cc1nc(-c2ccc([N+](=O)[O-])cc2)c(-c2ccccc2)o1,0.201,–
CC(=O)c1sc(N/N=C/c2ccc(C(C)C)cc2)nc1C,–,794 nM (active)
C=CCN(CC=C)C(=O)CN1C(=O)c2ccccc2C1=O,2.95,–
COc1cccc(-n2c(SCC(=O)NC3CCS(=O)(=O)C3)nc3ccccc3c2=O)c1 (stereo not given),2.33,–
Cc1ccc(-c2csc(-c3c[nH]c4ccccc34)n2)cc1,–,2510 nM (active)
c1csc(-c2cn3c(n2)SCC3)c1,29.1,–
O=c1ccc(S(=O)(=O)N2CCCC2)cn1Cc1nc(-c2ccccc2)no1,-5.62,–
Cc1ccc2c(CN3CCN(S(=O)(=O)c4ccccc4C(F)(F)F)CC3)cc(=O)oc2c1,-8.96,–
CCN1C(=O)C(=O)N(CC(=O)Nc2cc(C)ccc2C)C1=O,-3.55,–
COc1ccc2cc(C3=CC(=O)C[C@H](c4ccc5c(c4)OCO5)C3)ccc2c1,-6.22,–
CC(=O)c1sc(NC(=O)c2ccc(C)cc2)nc1C,–,1780 nM (active)
CCSc1nnc(NC(=O)c2ccc(C)cc2)s1,–,2240 nM (active)
CC(C)Sc1ncnc2c1cnn2-c1ccccc1,–,1000 nM (active)
COc1cc2c(cc1OC)/C(=C/C(=O)c1ccc(NC(C)=O)cc1)NCC2,-2.71,–
O=C1N/C(=N\N=C\c2ccco2)SC1Cc1ccc(F)cc1 (stereo not given),0.456,–
CS(=O)(=O)N1CCc2nc(-c3ccccc3)sc2C1,–,1580 nM (active)
C=CCn1c(Oc2ccc(C(=O)OC)cc2)nc2c1c(=O)n(C)c(=O)n2C,-9.97,–
CC(Sc1nnc(C2CC2)n1C1CC1)C(=O)Nc1ccc(C(N)=O)cc1 (stereo not given),-0.304,–
O=S(=O)(c1ccc(Cl)cc1)c1nc(-c2ccccc2F)oc1NCCN1CCOCC1,-5.06,–
Cn1nc(-c2ccccc2)c2cc([N+](=O)[O-])ccc21,-3.2,–
COCCNc1nnc(SCC(=O)NNC(=O)c2ccco2)s1,1.51,–

SMILES,"activation, negative = inhibition [%]",Potency
CCCCC(CC)C(=O)Nc1ccc(Cl)cn1 (stereo not given),-2.96,–
N#Cc1ccc(C(=O)OCC(=O)NC(=O)NC2CCCCC2)cc1,-3.13,–
CC1CCCCC1NC(=O)COC(=O)Cc1ccc(Cl)cc1 (stereo not given),1.14,–
Cc1csc(=O)n1CCC(=O)OCC(=O)NNC(=O)c1ccc(Br)cc1,1.83,–
Cc1ccc(C(=O)N/C(=C/c2cccs2)C(=O)NCC2CCCO2)cc1 (stereo not given),-0.356,–
O=C1C=C(c2cccc(Cl)c2O)C[C@@H](c2ccc(F)cc2)C1,-8.32,–
Cc1ccc2cc(/C=N/Nc3ccc(C(=O)O)cc3)c(Cl)nc2c1,–,1260 nM (active)
Cc1nnc(NC(=O)/C=C/c2ccco2)s1,29.5,–
O=C(NNC(=O)c1cccc(S(=O)(=O)Nc2ccc(Cl)cc2)c1)c1ccc(=O)[nH]c1,-0.571,–
CCOc1ncccc1C(=O)OCC(=O)Nc1cccc(S(=O)(=O)N2CCCCCC2)c1,-0.596,–
O=C(Nc1cccc(F)c1)NC1CCCc2ccccc21 (stereo not given),1.16,–
CSCCC(NC(=O)c1ccccc1)C(=O)N1CCCCCCC1 (stereo not given),-7.23,–
O=C1c2ccccc2C(=O)N1Cc1cc(-c2ccccc2Cl)no1,0.361,–
CCOC(=O)N1CCN(C(=O)COc2ccc3oc4c(c3c2)CCCC4)CC1,8.64,–
Nc1c(-c2cccc(Cl)c2)cnn1-c1cccc([N+](=O)[O-])c1,10.8,–
CC/C(Cc1ccccc1)=N/NC(=O)CCn1nnc2ccccc21,7.82,–
COc1ccccc1CNS(=O)(=O)c1cc(C(=O)NCc2ccccn2)c(Cl)cc1Cl,-2.2,–
CC(=O)Oc1cccc(C(=O)Nc2ccccc2NC(=O)c2cccc(OC(C)=O)c2)c1,-3.88,–
C/C(CC(=O)Nc1cccc(F)c1)=N\NC(=O)C(=O)NC1CCCCC1,0.896,–
CC(C)c1nc2cc(C(=O)NC(C)c3cnn(C)c3)ccc2o1 (stereo not given),13.4,–
Cc1cnc(NC(=O)c2ccccn2)s1,–,282 nM (active)
c1ccc(Nc2nc(-c3ccncc3)cs2)nc1,–,1580 nM (active)

SMILES,"activation, negative = inhibition [%]",Potency
CN(Cc1ccccc1)S(=O)(=O)c1nnc(NC(=O)c2ccccc2F)s1,0.085,–
CC1CCN(C(NC(=O)c2ccco2)C(=O)c2ccccc2)CC1 (stereo not given),1.11,–
CCOc1ccc(-c2nnc(-c3ccco3)o2)cc1,–,355 nM (active)
CCn1c(=O)c(=O)n(CC)c2cc(N3CCCCC3)c(NC(=O)c3ccc(Cl)cc3)cc21,-3.75,–
CCN(C(=O)CSc1ncnc2sccc12)c1c(N)n(Cc2ccccc2)c(=O)[nH]c1=O,-3.4,–
Cc1ccc(Cn2c(C)c3cnn(CC(=O)NCc4ccccn4)c(=O)c3c2C)cc1,-1.35,–
CC(C)Cc1nnc(NC(=O)CCc2ccccc2)s1,4.03,–
CC(C(=O)Nc1ccc(S(=O)(=O)N2CCCC2)cc1)N(C)Cc1ccc(F)cc1 (stereo not given),-1.48,–
COc1cccc(NC(=O)c2cc(S(=O)(=O)N3CCc4ccccc43)cn2C)c1,-7.88,–
CCn1c(SCC(=O)NCC2CCCO2)nc2ccccc21 (stereo not given),-4.36,–
CC(=O)NC12CC3CC(C1)CC(C(=O)N1CCN(S(=O)(=O)c4cccs4)CC1)(C3)C2,-2.99,–
Cc1n[nH]c(=O)c2c(NC(=O)CSc3cc(Cl)ccc3Cl)oc(C)c12,0.024,–
Cc1c(NC(=O)c2cc(-c3ccc(Br)cc3)on2)c(=O)n(-c2ccccc2)n1C,1.87,–
COC(=O)C1=C(C)NC(=S)NC1c1ccc(OCC(=O)N2CC(C)OC(C)C2)c(OC)c1 (stereo not given),-3.17,–
c1c2c(cc3sc(N4CCCCC4)nc13)OCCO2,–,355 nM (active)
c1cnc(Nc2nc(-c3ccc4ccccc4c3)cs2)nc1,–,282 nM (active)
O=C(Nc1ncccc1O)c1ccc(S(=O)(=O)N2CCCC2)cc1,0.0374,–
COc1cccc(/C=C2\C=C(c3ccc(C)cc3)OC2=O)c1OC(C)=O,1.65,–
CC(=O)c1ccc(N2CCN(C(=O)CCc3ccccc3)CC2)cc1,4.67,–
COc1cc(OC)c(NS(=O)(=O)c2cn(C)cn2)cc1Cl,-0.424,–
O=C(/C=C/c1ccccc1)Nc1nnc(SCC(=O)c2ccc3ccccc3c2)s1,3.06,–
CNS(=O)(=O)c1ccc(NC(=O)Nc2ccc3c(c2)OCO3)cc1,–,3550 nM (active)

SMILES,"activation, negative = inhibition [%]",Potency
COC(=O)c1ccc(C)c(NC(=O)C2CC(=O)N(C3CCCC(C)C3C)C2)c1 (stereo not given),-3.82,–
CC(C)OCCCNC(=S)N1CCC(C(=O)c2ccc3c(c2)OCCO3)CC1,-2.99,–
O=C(CCSc1ccccc1)N1CCN(c2ccccc2F)CC1,–,3550 nM (active)
C/C(=N\NC(=O)Cc1ccc(Cl)cc1)c1ccccn1,-17,–
COc1ccc(C(=O)NCc2nnc(SCC(=O)Nc3cccc(OC)c3)o2)cc1,-2.44,–
COc1ccc(NS(=O)(=O)c2ccc3oc(SCC(N)=O)nc3c2)cc1,-5.39,–
Cc1ccccc1NC(=O)Cc1nc(COC(=O)c2cccnc2Cl)cs1,1.11,–
CC(C)c1ccc(Nc2ncccc2C#N)cc1,–,3550 nM (active)
Cc1cc(NC(=O)COn2nnc3ccccc32)no1,4.33,–
COc1ccc(-c2nnc3ccc(SCc4ccccc4)nn23)cc1,-1.55,–
COc1cc2c(cc1OC)CN(C(C)C(=O)Nc1cccc(S(=O)(=O)N3CCOCC3)c1)CC2 (stereo not given),-1.59,–
O=C1C=C(c2cc(C(F)(F)F)cc(C(F)(F)F)c2)C[C@@H](c2ccc3c(c2)OCO3)C1,-9.28,–
N#Cc1ccccc1S(=O)(=O)N1CCN(Cc2c(O)ccc3ccccc23)CC1,-3.22,–
Cc1cc(C(=O)NNC(=O)c2ccccc2O)c(C)o1,-2.2,–
O=C(Nc1ncccc1O)c1ccc(S(=O)(=O)N2CCCCCC2)cc1,29.2,–
Cc1ccc2nc(SCC(=O)NC3CCCC3)[nH]c2c1,-4.55,–
COc1ccc(C(=O)NC(=S)Nc2ccc(Cl)cn2)cc1OC,-0.572,–
COc1ccc(NC(=S)N2N=CCC2c2ccccc2)cc1 (stereo not given),–,3160 nM (active)
COc1ccc(S(=O)(=O)N2CCOCC2)cc1NC(=O)CC1CC2CCC1C2 (stereo not given),-6.07,–
Cc1cccc(C)c1NC(=O)CN(C)C(=O)CCC(=O)c1ccccc1,1.5,–
N#CCC(=O)Nc1ccc(C(=O)OCC(=O)Nc2sc3c(c2C#N)CCCC3)cc1,-8.12,–
CC(C)(C)OC(=O)NCCCCCNC(=O)c1[nH]cnc1C(=O)Nc1nccs1,-0.539,–

SMILES,"activation, negative = inhibition [%]",Potency
CCCNS(=O)(=O)c1ccc(CCC(=O)NCc2cccnc2)cc1,-7.87,–
Cc1ccc(C)c(NC(=O)CSc2nc3c(oc4ccccc43)c(=O)n2-c2ccccc2)c1,1.35,–
COCCn1c(C)cc(C(=O)CSc2nnc(C3CC3)n2C2CC2)c1C,13.8,–
O=C(O)/C=C/c1ccc2c(c1)OCCO2,0.952,–
C/C(=N\NC(=O)OC(C)(C)C)c1ccc[nH]1,–,2820 nM (active)
Cc1ccc(C(=O)CNc2ccc(F)cc2)cc1,0.986,–
Cc1ccc(-c2nc3c(cnn3-c3ccccc3)c(=O)o2)cc1,-6.29,–
Cc1ncc(CO)c(/C=N/NC(=O)c2cccc(S(=O)(=O)N3CCCC3)c2)c1O,-4.79,–
CC1CCN(C(=O)/C(=C\c2ccccc2F)NC(=O)c2ccccc2)CC1,-2.18,–
O=C(c1cc(COc2cccc(C(F)(F)F)c2)on1)N1CCSCC1,1.38,–
CCN(c1ccccc1)S(=O)(=O)c1cc(C(=O)NCc2ccccn2)ccc1C,-6.3,–
NC(=O)CSc1nnc(NC(=O)c2ccc3ccccc3c2)s1,–,2820 nM (active)
COc1cccc(/C=C/C(=O)Nc2ccc3c(c2)OCCO3)c1,–,1260 nM (active)
Cc1ccc(-c2csc(NC3OC(=O)c4ccccc43)n2)cc1 (stereo not given),-3.39,–
COc1cccc2cc(C(N)=O)/c(=N\NC(=O)c3ccccc3)oc12,–,3550 nM (active)
COc1cccc(NC(=O)CN(C)C(=O)CSC(=S)N2CCCC2)c1,11.8,–
O=C(CCN1c2ccccc2Sc2ccccc21)Nc1ccccc1,-4,–
CS(=O)(=O)c1sc2nc(-c3ccccc3)cc(-c3ccccc3)c2c1N,-6.49,–
CCOc1ccc(C(=O)NCC(=O)N2CCN(c3ccc(C(F)(F)F)cn3)CC2)cc1,-12,–
COc1cccc(C(=O)Nc2ccc(N3CCN(C(=O)c4ccco4)CC3)cc2)c1,-19.2,–
COc1ccc(CC(=O)c2ccc(O)cc2O)cc1OC,-1.28,–
CC(C)Nc1ccc(-n2nc3ccccc3[n+]2[O-])cc1,–,501 nM (active)
